Measurements from PubChem BioAssay (NCI).
Compounds without any hit were thinned out: in the full panel of roughly 83,000, 20% have a hit.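 Negative percent growth values reflect cell death: -40 means 40% of the cells present at the start died, and -100 means all died.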 Calls of active or inactive are those of the source. Rule for the calls: active = growth percent below 10; inactive = the rest.

system: OVCAR-4 ovarian; assay: NCI-60 one-dose screen, 48 h (100 = growth as untreated, 0 = no growth, -100 = all killed); settings: 10 µM unless noted

Row | Compound | growth
1 | CCOC(=O)c1cnn(-c2nc(-c3ccc(F)cc3)c(C#N)c(N3CCOCC3)n2)c1N | 101% (inactive)
2 | Cc1c(O)c(=O)ccn1-c1nc2ccccc2s1 | 97.7% (inactive)
3 | Nc1ccc(C2=NN(C(=O)c3cc(-c4ccc(Cl)cc4)nc4ccccc34)C(c3ccc(Cl)cc3)C2)cc1 (configuration not stated) | 72.4% (inactive)
4 | COc1ccc2nc(-c3ccc(OC)c(OC)c3)cc(-c3nnc(SCC(=O)Nc4ccc(C(C)=O)cc4)o3)c2c1 | 106% (inactive)
5 | CNCc1cccc2c1OCCOCCOCCN(CCN1CCOCC1)S(=O)(=O)c1ccc(cc1)-c1cnc(N)c(n1)C(=O)N2 | 54.8% (inactive)
6 | COc1cc(C2=NN(C(C)=O)C(c3cccc(Nc4ccnc5cc(C(F)(F)F)ccc45)c3)C2)cc(OC)c1OC (configuration not stated) | 52% (inactive)
7 | CC(C)CSc1nc(Nc2ccccc2)c(C#N)c(-c2ccc(F)cc2)n1 | -81.3% (active)
8 | CNc1cccc2c1C(=O)c1cccc(N)c1C2=O | 57.6% (inactive)
9 | NC(=O)c1ccc(C2C3=C(CCCC3=O)OC3=C2C(=O)c2ccccc2C3=O)cc1 (configuration not stated) | -12.8% (active)
10 | C=CCn1c(SCC(=O)Nc2ccc(C(=O)/C=C/c3ccc(Cl)cc3)cc2)nnc1-c1cc(OC)c(OC)c(OC)c1 | 87.9% (inactive)
11 | C=C1C(=O)O[C@H]2[C@H]1CC/C(C=Nc1c(N)cc(F)cc1Br)=C\CC[C@@]1(C)O[C@@H]21 | 105% (inactive)
12 | COc1cc(-c2csc(NC(=O)Nc3ccc(Cl)cc3)n2)cc(OC)c1OC | 9.02% (active)
13 | COc1ccc(C(=O)c2cc(OC)c(C)c(OC)c2)cc1OC(=O)CCl | 60.1% (inactive)
14 | Nc1c(C(=O)Nc2cccc3ccccc23)sc2nc3c(cc12)COCC3 | 73.4% (inactive)
15 | CN(C)C(CNc1oc(-c2cccc3ccccc23)nc1C#N)c1ccco1 (configuration not stated) | 83.2% (inactive)
16 | Cc1cnc(-c2ccc(-c3ccc(NC(=O)Nc4c(F)cc(F)cc4F)cc3F)c3c2C(=O)NC3)[nH]1 | -16.5% (active)
17 | COc1ccc(-c2cc(C(=O)N3N=C(c4ccc(N)cc4)CC3c3ccc(OC)cc3)c3cc(OC)ccc3n2)cc1 (configuration not stated) | 71.9% (inactive)
18 | COc1cc([C@H](C)c2ccc3ccccc3c2)cc(OC)c1OC | 40.6% (inactive)
19 | O=c1nc(-c2ccccc2)c2cc(-c3ccc(N4CCCC4)nc3)ccc2[nH]1 | 85.3% (inactive)

Row | Compound | growth
20 | Cc1cccc2nc3c(n12)C(=O)C(=O)c1ccccc1-3 | 83.1% (inactive)
21 | CC(=O)Nc1c(C(=O)Nc2ccccc2)sc2nc3c(cc12)C(OC(C)=O)CCC3 (configuration not stated) | 108% (inactive)
22 | CCN1CCN(c2ccc(NC(=O)Nc3nc4ccc(-c5ccccc5OC)cc4s3)cc2)CC1 | -76.1% (active)
23 | Cc1cc(Cl)cc(CN(Cc2ccccc2)Cc2c(O)ccc3ccccc23)c1O | 105% (inactive)
24 | COC1=CC=CC2(OC)C3(O)CCCc4cccc(c43)N3C(=O)COC132 (configuration not stated) | 96.6% (inactive)
25 | C=C1C(=O)O[C@H]2[C@H]1CC/C(COC(=O)N1CCC[C@H]1C(=O)Nc1ccc(OC)c(C(N)=O)c1O)=C\CC[C@@]1(C)O[C@@H]21 | 52% (inactive)
26 | Cc1cc(C)nc(NS(=O)(=O)c2ccc(Nc3ccc4c5c(n(CCCN(C)C)c(=O)c4c3)-c3ccccc3C5=O)cc2)n1 | 107% (inactive)
27 | COc1cc(NC(=O)c2cc(O)c(C/C=C(\C)CCC=C(C)C)c(O)c2)cc2c1O[C@]1(C)CC[C@@H](O)C(C)(C)[C@H]1C2 | 29.6% (inactive)
28 | CCCCCCN1C(=O)CN=C1Nc1ccc2cc3ccc(NC4=NCC(=O)N4CCCCCC)cc3nc2c1 | 55.6% (inactive)
29 | Nc1ccc(C2=NN(C(=O)c3cc(-c4ccc(Cl)cc4)nc4ccccc34)C(c3ccccc3)C2)cc1 (configuration not stated) | 63.1% (inactive)
30 | CN(CCC#N)C(=O)Nc1ccccc1 | 104% (inactive)
31 | C=C(C)[C@@H]1CC[C@]2(C(=O)OCCCC[P+](c3ccccc3)(c3ccccc3)c3ccccc3)CC[C@]3(C)[C@H](CC[C@@H]4[C@@]5(C)CC[C@H](OC(=O)C(Cl)Cl)C(C)(C)[C@@H]5CC[C@]43C)[C@@H]12 | -0.103% (active)
32 | CSc1cccc(NC(=O)Nc2nc3c(C)cccc3s2)c1 | 85% (inactive)
33 | O=C(O)c1cn(C2CC2)c2cc(N3CCN(Cc4nnc(Nc5ccccc5)o4)CC3)c(F)cc2c1=O | 101% (inactive)
34 | O=C1CS/C(=N/c2nnc(-c3ccc(O)cc3)s2)N1 | 110% (inactive)
35 | COc1ccc2c(c1)C1(C(=O)N2)C(C#N)=C(c2ccccc2)Nc2c1c(-c1ccccc1)nn2-c1ccccc1 (configuration not stated) | -1.01% (active)
36 | CCN1CCC[C@H]1c1cc(O)c2c(c1OC)C[C@H]1C[C@H]3[C@H](N)C(=O)C(C(N)=O)=C(O)[C@@]3(O)C(=O)C1=C2O | -0.794% (active)
37 | O=C(/C(=C/c1ccc([N+](=O)[O-])cc1)SCc1ccccc1)c1ccc(Cl)cc1 | 74.5% (inactive)
